Reference: the supplement of paper PMC7411054
Structures can show the parent of a compound that is named as a salt.

Tests used:
Test in all cases: lowest phenotypically active concentration; higher = less potent
Conditions in all cases: treatment time: 24 h
A549-ACTB-RAB5A = system: A549-ACTB-RAB5A
Method in brief: (§1)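 Live-cell features were measured per well and normalised to solvent control wells after fifteen gene-edited A549, HepG2 and WPMY1 reporter lines had been treated for 24 h at 0.3, 1, 3 or 9 µM in four wells each. A condition was deviating when ≥3 of 4 wells sat beyond the 95th percentile of control Euclidean distances. It was reproducible when the median replicate Pearson correlation exceeded the 95th percentile of non-replicates. Phenotypic activity demanded both.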

A549-GM130-SQSTM1 = system: A549-GM130-SQSTM1
Method in brief: as §1

A549-TP53BP1-CLTA = system: A549-TP53BP1-CLTA
Method in brief: as §1

HepG2-TP53BP1-CLTA = system: HepG2-TP53BP1-CLTA
Method in brief: as §1

A549-TUBA1B-RELA = system: A549-TUBA1B-RELA
Method in brief: as §1

WPMY1-ACTB-RAB5A = system: WPMY1-ACTB-RAB5A
Method in brief: as §1

WPMY1-CANX-COX4 = system: WPMY1-CANX-COX4
Method in brief: as §1

WPMY1-TUBA1B-RELA = system: WPMY1-TUBA1B-RELA
Method in brief: as §1

A549-CANX-COX4 = system: A549-CANX-COX4
Method in brief: as §1

HepG2-ACTB-RAB5A = system: HepG2-ACTB-RAB5A
Method in brief: as §1

Measured: lowest phenotypically active concentration

Cc1c(C(=O)Nc2cccc(C(F)(F)F)c2)cc(-c2ccccc2)n1CCCN1CCOCC1
9 µM: A549-ACTB-RAB5A | A549-GM130-SQSTM1

COc1ccc2c(c[n+](C)c3c4cc5c(cc4ccc23)OCO5)c1OC [Chelerythrine chloride]
9 µM: A549-TP53BP1-CLTA | HepG2-TP53BP1-CLTA
3 µM: A549-ACTB-RAB5A

CC[C@H]1CN2CC[C@H]1C[C@@H]2[C@@H](O)c1ccnc2ccc(OC)cc12 [Hydroquinidine HCl]
9 µM: A549-ACTB-RAB5A | A549-TUBA1B-RELA | WPMY1-ACTB-RAB5A | WPMY1-CANX-COX4 | WPMY1-TUBA1B-RELA

COc1cc([C@@H]2c3cc4c(cc3[C@H](O)[C@H]3COC(=O)[C@H]23)OCO4)cc(OC)c1OC [Podophyllotoxin]
1 µM: HepG2-TP53BP1-CLTA
≤ 0.3 µM: all other assays above

COc1cc2c(c(OC)c1OC)-c1ccc(O)c(=O)cc1[C@@H](N)CC2 [Trimethylcolchicinic acid]
9 µM: A549-ACTB-RAB5A | A549-CANX-COX4 | A549-GM130-SQSTM1 | A549-TP53BP1-CLTA | A549-TUBA1B-RELA

CC[C@@H]1C=CC=CC[C@H](C)[C@@H](O)[C@](C)(O)C(=O)[C@H](C)[C@@H](O)[C@H](C)C(=O)[C@H](C)[C@@H](O)[C@H](C)C=CC(=O)O[C@H]2[C@@H](C)[C@@H](CC1)O[C@@]1(CC[C@@H](C)[C@@H](C[C@H](C)O)O1)[C@@H]2C [Oligomycin A]
1 µM: WPMY1-CANX-COX4
not listed: WPMY1-ACTB-RAB5A | WPMY1-TUBA1B-RELA
≤ 0.3 µM: all other assays above

O=C1NC(=O)c2c1c1c3ccccc3n3c1c1c2c2ccccc2n1C1CCC3O1
≤ 0.3 µM: A549-ACTB-RAB5A | A549-GM130-SQSTM1 | A549-TUBA1B-RELA
9 µM: HepG2-TP53BP1-CLTA | WPMY1-CANX-COX4
3 µM: WPMY1-ACTB-RAB5A

CCN1CCN(C(=O)Cc2ccc(Nc3ncc(F)c(Nc4ccc(C(=O)Nc5ccccc5Cl)cc4)n3)cc2)CC1
≤ 0.3 µM: HepG2-TP53BP1-CLTA
not listed: WPMY1-CANX-COX4
1 µM: all other assays above

O=C(NCCN1CCC2(CC1)C(=O)NCN2c1cccc(F)c1)c1ccc(F)c(F)c1 [ML 298 hydrochloride]
3 µM: A549-ACTB-RAB5A | A549-TUBA1B-RELA
9 µM: all other assays above

C/C=C(/C)C(=O)O[C@H]1C(C)=C2[C@H]([C@@H]1OC(=O)CCCCCCC)[C@@](C)(OC(C)=O)C[C@H](OC(=O)CCC)[C@@]1(O)[C@H]2OC(=O)[C@@]1(C)O [Thapsigargin]
≤ 0.3 µM: all assays above

COC(=O)[C@@]1(O)C[C@H]2O[C@]1(C)n1c3ccccc3c3c4c(c5c6ccccc6n2c5c31)C(=O)NC4
≤ 0.3 µM: all assays above

COc1ccc2c(c1)/C(=C/c1c[nH]cn1)C(=O)N2
3 µM: WPMY1-ACTB-RAB5A
1 µM: all other assays above

COc1ccc(CCN2CCC(Nc3nc4ccccc4n3Cc3ccc(F)cc3)CC2)cc1 [astemizole]
9 µM: A549-CANX-COX4
≤ 0.3 µM: A549-GM130-SQSTM1
1 µM: A549-ACTB-RAB5A | A549-TUBA1B-RELA
3 µM: all other assays above

CN1C[C@H](C(=O)N[C@]2(C)O[C@@]3(O)[C@@H]4CCCN4C(=O)[C@H](Cc4ccccc4)N3C2=O)C[C@@H]2c3cccc4[nH]cc(c34)C[C@H]21.CN1C[C@H](C(=O)N[C@]2(C)O[C@@]3(O)[C@@H]4CCCN4C(=O)[C@H](Cc4ccccc4)N3C2=O)C[C@@H]2c3cccc4[nH]cc(c34)C[C@H]21 [dihydroergotamine]
9 µM: A549-ACTB-RAB5A | A549-GM130-SQSTM1 | A549-TP53BP1-CLTA | A549-TUBA1B-RELA | HepG2-ACTB-RAB5A | HepG2-TP53BP1-CLTA

CC[C@@H](C(=O)[C@@H](C)[C@@H](O)[C@H](C)[C@@H]1O[C@@H]([C@@H](CC)C(=O)O)CC[C@@H]1C)[C@H]1O[C@]2(C=C[C@@H](O)[C@]3(CC[C@@](C)([C@H]4CC[C@](O)(CC)[C@H](C)O4)O3)O2)[C@H](C)C[C@@H]1C [Salinomycin Sodium]
1 µM: A549-CANX-COX4 | HepG2-ACTB-RAB5A | HepG2-TP53BP1-CLTA
≤ 0.3 µM: all other assays above

COc1ccc(C[C@H]2NC[C@H](O)[C@H]2OC(C)=O)cc1 [Anisomycin]
≤ 0.3 µM: all assays above
